Test results: ChEMBL document CHEMBL1961873, “Compounds: GSK PKIS; Assays: Nanosyn kinase panel” (2012)

What was measured:
[1] = target: Serine/threonine-protein kinase MARK2 (Homo sapiens) (UniProt Q7KZI7); conditions: at 1 µM
[2] = target: PAS domain-containing serine/threonine-protein kinase (Homo sapiens) (UniProt Q96RG2); conditions: at 0.1 µM
[3] = target: PAS domain-containing serine/threonine-protein kinase (Homo sapiens) (UniProt Q96RG2); conditions: at 1 µM
[4] = target: Phosphorylase b kinase gamma catalytic chain, skeletal muscle/heart isoform (Homo sapiens) (UniProt Q16816); conditions: at 0.1 µM
Chain of Phosphorylase b kinase gamma catalytic chain, skeletal muscle/heart isoform (Homo sapiens) (Q16816 whole entry, looked up, canonical isoform): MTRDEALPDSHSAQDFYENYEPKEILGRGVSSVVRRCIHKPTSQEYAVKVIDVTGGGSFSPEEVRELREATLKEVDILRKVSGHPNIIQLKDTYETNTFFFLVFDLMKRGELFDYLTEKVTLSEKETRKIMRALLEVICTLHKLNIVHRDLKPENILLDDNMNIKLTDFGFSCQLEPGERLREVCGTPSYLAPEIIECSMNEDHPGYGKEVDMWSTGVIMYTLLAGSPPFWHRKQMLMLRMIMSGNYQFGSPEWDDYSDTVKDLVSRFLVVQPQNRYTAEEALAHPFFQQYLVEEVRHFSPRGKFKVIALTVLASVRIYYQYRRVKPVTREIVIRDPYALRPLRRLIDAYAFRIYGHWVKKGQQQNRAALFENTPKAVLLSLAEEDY

[5] = target: Phosphorylase b kinase gamma catalytic chain, skeletal muscle/heart isoform (Homo sapiens) (UniProt Q16816); conditions: at 1 µM
[6] = target: T1, Phosphorylase b kinase gamma catalytic chain, liver/testis isoform (Homo sapiens) (UniProt P15735); conditions: at 0.1 µM
T1 sequence (whole entry): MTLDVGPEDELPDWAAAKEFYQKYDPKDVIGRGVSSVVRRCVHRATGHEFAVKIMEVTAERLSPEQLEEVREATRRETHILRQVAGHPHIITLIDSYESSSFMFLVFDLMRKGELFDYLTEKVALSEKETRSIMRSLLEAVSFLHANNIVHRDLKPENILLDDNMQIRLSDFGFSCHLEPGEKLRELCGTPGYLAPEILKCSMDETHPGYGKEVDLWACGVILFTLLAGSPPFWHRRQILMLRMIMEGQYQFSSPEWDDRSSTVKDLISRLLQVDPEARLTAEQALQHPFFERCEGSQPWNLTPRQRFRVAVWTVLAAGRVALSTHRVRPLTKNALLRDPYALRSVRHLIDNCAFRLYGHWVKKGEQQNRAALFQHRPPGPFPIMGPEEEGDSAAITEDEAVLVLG

[7] = target: T1, Phosphorylase b kinase gamma catalytic chain, liver/testis isoform (Homo sapiens); conditions: at 1 µM
[8] = target: Serine/threonine-protein kinase pim-1 (Homo sapiens) (UniProt P11309); conditions: at 0.1 µM
Chain of Serine/threonine-protein kinase pim-1 (Homo sapiens) (P11309 whole entry, looked up): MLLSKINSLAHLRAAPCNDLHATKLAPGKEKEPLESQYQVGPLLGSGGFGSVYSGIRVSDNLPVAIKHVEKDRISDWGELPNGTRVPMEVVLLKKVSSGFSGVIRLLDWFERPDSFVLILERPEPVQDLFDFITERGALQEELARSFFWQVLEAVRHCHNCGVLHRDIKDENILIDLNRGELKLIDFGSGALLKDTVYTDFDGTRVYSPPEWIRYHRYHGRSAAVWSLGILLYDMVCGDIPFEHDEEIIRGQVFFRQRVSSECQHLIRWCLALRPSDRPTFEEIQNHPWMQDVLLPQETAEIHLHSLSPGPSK

[9] = target: Serine/threonine-protein kinase pim-1 (Homo sapiens) (UniProt P11309); conditions: at 1 µM
[10] = target: Serine/threonine-protein kinase pim-2 (Homo sapiens) (UniProt Q9P1W9); conditions: at 0.1 µM;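 further: reported value is the mean percent inhibition of PIM2, measured in the GSK PKIS kinase inhibitor set screen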
Chain of Serine/threonine-protein kinase pim-2 (Homo sapiens) (Q9P1W9 whole entry, looked up): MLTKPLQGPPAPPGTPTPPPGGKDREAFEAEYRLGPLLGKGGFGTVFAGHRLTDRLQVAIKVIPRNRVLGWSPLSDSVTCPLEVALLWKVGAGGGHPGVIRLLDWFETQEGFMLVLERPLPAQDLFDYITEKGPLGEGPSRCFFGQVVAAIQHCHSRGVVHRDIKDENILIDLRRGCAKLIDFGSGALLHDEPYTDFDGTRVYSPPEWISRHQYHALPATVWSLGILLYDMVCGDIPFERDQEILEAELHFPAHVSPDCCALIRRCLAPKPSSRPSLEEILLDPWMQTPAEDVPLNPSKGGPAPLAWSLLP

Chain of PAS domain-containing serine/threonine-protein kinase (Homo sapiens) (Q96RG2 whole entry, the tested form may be a part, canonical isoform): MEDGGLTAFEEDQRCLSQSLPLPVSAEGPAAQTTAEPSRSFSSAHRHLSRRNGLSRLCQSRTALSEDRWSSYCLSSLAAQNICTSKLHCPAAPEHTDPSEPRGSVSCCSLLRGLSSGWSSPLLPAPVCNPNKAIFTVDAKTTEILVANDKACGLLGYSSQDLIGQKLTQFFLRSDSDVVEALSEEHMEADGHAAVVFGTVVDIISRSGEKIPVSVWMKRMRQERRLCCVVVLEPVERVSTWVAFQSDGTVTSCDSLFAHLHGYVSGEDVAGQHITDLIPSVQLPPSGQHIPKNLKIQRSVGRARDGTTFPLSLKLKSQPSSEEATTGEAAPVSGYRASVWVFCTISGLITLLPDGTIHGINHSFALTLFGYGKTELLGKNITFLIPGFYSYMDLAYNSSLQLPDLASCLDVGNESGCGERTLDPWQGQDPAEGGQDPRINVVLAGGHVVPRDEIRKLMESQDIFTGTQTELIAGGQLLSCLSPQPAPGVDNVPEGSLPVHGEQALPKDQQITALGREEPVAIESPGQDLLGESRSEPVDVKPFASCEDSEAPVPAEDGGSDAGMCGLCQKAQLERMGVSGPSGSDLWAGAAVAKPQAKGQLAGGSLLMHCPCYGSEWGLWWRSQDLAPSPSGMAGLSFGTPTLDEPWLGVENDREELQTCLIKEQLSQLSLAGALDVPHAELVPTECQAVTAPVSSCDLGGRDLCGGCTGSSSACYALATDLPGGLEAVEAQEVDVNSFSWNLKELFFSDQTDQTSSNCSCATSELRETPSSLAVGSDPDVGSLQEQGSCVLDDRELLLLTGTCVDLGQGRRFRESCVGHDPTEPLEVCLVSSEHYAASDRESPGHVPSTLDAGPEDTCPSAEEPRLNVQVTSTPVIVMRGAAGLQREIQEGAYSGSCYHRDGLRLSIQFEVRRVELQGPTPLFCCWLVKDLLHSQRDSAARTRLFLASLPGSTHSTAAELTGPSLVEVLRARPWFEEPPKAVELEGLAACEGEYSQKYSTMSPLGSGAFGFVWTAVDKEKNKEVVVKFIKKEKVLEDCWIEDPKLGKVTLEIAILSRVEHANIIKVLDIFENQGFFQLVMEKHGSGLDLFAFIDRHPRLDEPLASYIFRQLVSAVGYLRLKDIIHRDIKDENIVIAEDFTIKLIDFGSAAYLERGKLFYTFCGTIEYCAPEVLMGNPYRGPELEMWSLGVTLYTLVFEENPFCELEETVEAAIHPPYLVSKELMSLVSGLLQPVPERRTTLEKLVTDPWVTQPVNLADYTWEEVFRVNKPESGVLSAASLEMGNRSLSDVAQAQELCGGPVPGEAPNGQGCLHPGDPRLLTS
Chain of Serine/threonine-protein kinase MARK2 (Homo sapiens) (Q7KZI7 whole entry, the tested form may be a part): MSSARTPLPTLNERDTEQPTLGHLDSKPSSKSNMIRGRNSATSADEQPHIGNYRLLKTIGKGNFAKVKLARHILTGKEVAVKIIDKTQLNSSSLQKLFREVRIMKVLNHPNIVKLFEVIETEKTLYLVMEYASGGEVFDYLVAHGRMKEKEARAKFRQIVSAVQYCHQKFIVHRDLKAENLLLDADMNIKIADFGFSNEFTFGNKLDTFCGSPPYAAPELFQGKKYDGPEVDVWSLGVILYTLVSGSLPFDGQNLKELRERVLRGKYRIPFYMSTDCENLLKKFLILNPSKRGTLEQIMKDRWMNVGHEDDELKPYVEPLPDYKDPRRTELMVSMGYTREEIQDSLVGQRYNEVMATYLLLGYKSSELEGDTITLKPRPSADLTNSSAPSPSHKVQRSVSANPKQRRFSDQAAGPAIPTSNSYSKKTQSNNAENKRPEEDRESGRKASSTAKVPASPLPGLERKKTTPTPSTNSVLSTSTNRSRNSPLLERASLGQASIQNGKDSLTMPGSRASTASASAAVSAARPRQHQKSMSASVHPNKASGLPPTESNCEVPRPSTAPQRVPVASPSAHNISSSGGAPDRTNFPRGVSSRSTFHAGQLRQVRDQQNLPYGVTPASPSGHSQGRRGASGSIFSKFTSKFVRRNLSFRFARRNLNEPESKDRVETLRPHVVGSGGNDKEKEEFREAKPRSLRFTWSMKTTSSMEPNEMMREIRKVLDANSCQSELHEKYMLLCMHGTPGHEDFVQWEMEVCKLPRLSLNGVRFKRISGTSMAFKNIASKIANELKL

SMILES | inhibition [1] [%] | inhibition [2] [%] | inhibition [3] [%] | inhibition [4] [%] | inhibition [5] [%] | inhibition [6] [%] | inhibition [7] [%] | inhibition [8] [%] | inhibition [9] [%] | inhibition [10] [%]
COc1ccc(-c2oc3ncnc(N)c3c2-c2ccc(NC(=O)Nc3cc(C(F)(F)F)ccc3F)cc2)cc1 | 0.81 | 1.45 | 4.43 | 4.93 | 16.9 | 6.42 | 9.75 | -0.3 | 0.75 | 0.28
c1ccc(COc2ccc(Nc3ncnc4ccc(-c5ccco5)cc34)cc2)cc1 | 1.38 | 0.95 | 1.6 | 4.05 | 5.22 | 1.07 | 2.25 | -1.26 | 0.42 | 0.63
Cc1ccc2c(-c3ccnc(Nc4ccccc4)n3)c(-c3ccc(F)cc3)nn2n1 | 1.15 | 0.46 | -1.64 | 1.5 | 4.45 | 4.39 | 1.91 | -0.18 | -0.05 | -0.3
COc1cc(N2CCN(C(C)C)CC2)ccc1Nc1nc(Nc2ccc(F)cc2C(N)=O)c2cc[nH]c2n1 | 39.3 | -0.71 | 2.69 | 58.2 | 78.1 | 19.1 | 64.7 | 3.27 | 25.3 | -0.44
CCCN1CCC(c2ccc(Nc3nc(Nc4cc(F)ccc4C(N)=O)c4cc[nH]c4n3)c(OC)c2)CC1 | 41 | 0.01 | 20.7 | 51.3 | 80.7 | 25.7 | 71.7 | 7.64 | 45.3 | 1.98
Fc1ccc(-c2nn3ccccc3c2-c2ccncc2)cc1 | 0.53 | -0.17 | -0.32 | 2.42 | 2.09 | 0.28 | -0.7 | -0.39 | 0.04 | -0.3
CN1CCC(n2cnc(-c3ccc(F)cc3)c2-c2ccnc(Nc3ccccc3)n2)CC1 | -0.33 | -0.38 | 2.19 | 3.44 | 4.79 | 3.49 | 2.68 | 0.38 | 2.62 | -0.56
FC(F)(F)c1cccc(-c2nn3ncccc3c2-c2ccnc(Nc3ccc4c(c3)OCCO4)n2)c1 | 1.86 | 0.04 | -1.92 | -0.01 | 2.06 | 1.75 | 0.4 | 0.41 | 0.7 | -0.06
CS(=O)(=O)CCNCc1coc(-c2ccc3ncnc(Nc4ccc(OCc5ccccc5)cc4)c3c2)c1 | 2.39 | 0.45 | 0.89 | 2.33 | 6.25 | 3.94 | 3.59 | 1.45 | 1.25 | -0.56
CCNC(=O)O[C@H]1CN[C@H](C#Cc2cc3ncnc(Nc4ccc(OCc5cccc(F)c5)c(Cl)c4)c3s2)C1 | 2.03 | 0.27 | -1.53 | 0.81 | 0.44 | 3.66 | 0.88 | 0.78 | 0.26 | -0.1
CCn1c(-c2nonc2N)nc2cnc(Oc3cccc(NC(=O)c4ccc(N(C)C)cc4)c3)cc21 | 11 | -0.49 | 1.54 | -0.31 | 2.21 | 1.21 | -0.74 | 0.69 | 8.74 | -0.19
COc1cccc(-c2c[nH]c3c(N/N=C/c4ccncc4)ncnc23)c1 | 5.48 | 0.94 | -0.58 | 3.01 | 12.1 | 3.45 | 1.52 | 1.65 | 5.38 | -0.12
Cc1cccc(Nc2ncc(-c3ccccc3)o2)c1 | 6.99 | -0.74 | 1.15 | 2.49 | 0.97 | 2.92 | 3.71 | 1.11 | 0.94 | 0.15
CCN(CC)S(=O)(=O)c1ccc(OC)c(Nc2ncc(-c3ccccc3)o2)c1 | 0.33 | 1.24 | 1.76 | -0.59 | 12.3 | 2.23 | 2.3 | 1.35 | 0.97 | -0.31
CS(=O)(=O)CCNCc1ccc(-c2ccc3ncnc(Nc4ccc(OCc5ccccc5)c(C(F)(F)F)c4)c3c2)o1 | 1.46 | 0 | 0.88 | 7.15 | 6.03 | 5.4 | 5.06 | -0.57 | 1.31 | 0.54
CCn1cc(-c2ccnc3[nH]ccc23)c(-c2cccc(NC(=O)Nc3ccc(OCc4ccccc4)cc3)c2)n1 | 1.54 | 0.94 | 1.65 | 1.58 | 4.8 | 1.37 | 1.3 | -0.93 | -1.25 | 0.19
Cc1ccc(O)cc1Nc1ccnc2cc(-c3ccccn3)ccc12 | 4.34 | 0.71 | -0.05 | 2.23 | 9.36 | 5.58 | 2.55 | 0.67 | 3.79 | 0.49

SMILES | inhibition [1] [%] | inhibition [2] [%] | inhibition [3] [%] | inhibition [4] [%] | inhibition [5] [%] | inhibition [6] [%] | inhibition [7] [%] | inhibition [8] [%] | inhibition [9] [%] | inhibition [10] [%]
CCn1c(-c2nonc2N)nc2ccccc21 | 2.79 | 1.01 | 0.51 | 2.03 | 2.71 | 3.71 | 0.96 | 0.21 | 4.54 | -0.12
CCn1c(-c2nonc2N)nc2c(C#CC(C)(C)O)nc(OC[C@H](N)c3ccccc3)cc21 | 18.1 | -0.65 | 8.04 | 2.23 | -1.37 | 2.76 | 5.27 | 1.54 | 3.63 | 0.71
COc1ccc(-c2cc(-c3c[nH]nc3-c3ccccn3)ccn2)cc1 | 1.63 | 1.23 | 0.75 | 2.63 | 6.04 | 6.55 | 8.39 | -0.05 | 0.03 | 0.36
NC(=O)c1sc(-n2cnc3ccc(C(F)(F)F)cc32)cc1OCc1ccccc1Br | -0.94 | -1.22 | -1.68 | 4.21 | 7.92 | 5.06 | 4.43 | -0.41 | 2.03 | -0.42
Fc1ccc(-c2nn3ncccc3c2-c2ccnc(Nc3ccc4c(c3)OCCO4)n2)cc1 | -1.26 | -0.29 | -3.15 | 4.49 | 6.66 | 4.66 | 0.54 | 0.37 | 1.21 | 0.26
N#Cc1c(NC(=O)CN2CCOCC2)sc2c1CCCC2 | 1.25 | 0.47 | 0.86 | 6 | 9.65 | 5.37 | 6.47 | 0.03 | 0.16 | 0.29
Nc1nc(-c2cccc(Cl)c2)c(-c2ccc3ncccc3n2)s1 | -0.63 | 0.04 | 1.47 | 6.45 | 11.3 | 5.42 | 10.1 | 1.14 | 3.59 | -0.44
CC(C)(CO)CNC(=O)c1ccc2c(c1)/C(=N/Nc1ccc(S(N)(=O)=O)cc1)C(=O)N2 | 32.2 | 1.39 | 0.43 | 6.19 | 29.9 | 0.52 | 3.4 | 2.44 | 18.9 | 0.31
COC(=O)Nc1nc2ccc(Oc3ccc(NC(=O)Nc4cccc(Cl)c4)cc3)cc2[nH]1 | 0.42 | 1.55 | 0.95 | 1.88 | 4.58 | 1.21 | 1.57 | -0.68 | -1.08 | -0.32
Nc1nc(-c2ccc(F)cc2)c(-c2ccc3ncccc3n2)s1 | 0.96 | 0.84 | -0.64 | 4.41 | 7.81 | 6.3 | 5.79 | 0.35 | 2.38 | 0.17
COc1cc(Nc2nccc(Nc3ccc4c(C)n[nH]c4c3)n2)cc(OC)c1OC | 8.17 | 1.32 | 0.33 | -0.65 | 5.26 | 2.27 | 0.52 | 1.13 | 1.26 | 1.46
Fc1ccc(-c2cc(-c3c[nH]nc3-c3ccccn3)ccn2)cc1 | -2.56 | -0.42 | 0.53 | 5.71 | 9.03 | 5.07 | 8.42 | -0.17 | 0.76 | 0.19
Fc1cccc(COc2ccc(Nc3ncnc4sc(-c5ccco5)cc34)cc2Cl)c1 | 2.25 | -0.19 | 0.63 | 5.6 | 5.83 | 4.96 | 5.36 | -0.57 | 0.55 | 0.56
NS(=O)(=O)c1ccc(Nc2ncc(-c3ccccc3)o2)cc1 | 7.59 | -0.04 | -0.31 | 3.92 | 18.4 | 4.88 | 7.08 | 0.17 | 0.64 | -0.58
CCN1CCC(CC(=O)Nc2n[nH]c3nnc(-c4cccc(F)c4F)cc23)CC1 | 1.15 | 0.77 | 1.59 | 5.02 | 5.09 | 3.86 | 4.27 | 0.56 | 0.7 | 0.39
CN(C)CCOc1ccc(-c2nc(-c3ccncc3)c(-c3ccc4c(c3)CC/C4=N\O)[nH]2)cc1 | 0.92 | -0.26 | 0.36 | 1.18 | 7.7 | 3.65 | 5.28 | 1.13 | 1.48 | -0.23
CCn1c(-c2nonc2N)nc2c(C#CC(C)(C)O)ncc(OC3CCNCC3)c21 | 62.2 | -0.02 | 13.1 | 1.52 | 3.09 | 4.06 | 3.58 | 2.62 | 24.1 | 1.16
